Results on 7 molecules are retold here after PubChem BioAssay.

Calls of active or inactive are those of the source. Unless noted, the rule behind the calls is not given here.

The nature of assay [1]: compound effects on lung adenocarcinoma cell viability – A549, calcein-AM fluorescence, 48 h, basal, profiling panel (AID 1162). Note: test concentration not given here. The note with it: higher = more signal.
Assay [2] is described as follows: compound effects on differentiated 3T3-L1 adipocyte viability – cell-based, 3T3-L1 adipocytes, calcein-AM fluorescence, 48 h, basal, profiling panel (AID 1163). Note: test concentration not given here. Particulars: 3T3-L1 adipocytes viability, higher = more signal.
Assay [3] can be described thus: compound effects on hepatocellular carcinoma cell viability – HepG2, calcein-AM fluorescence, 48 h, basal, profiling panel (AID 1164). Note: test concentration not given here. Particulars: higher = more signal.
Assay [4] is described as follows: compound effects on multiple myeloma cell viability – MM1S, calcein-AM fluorescence, 48 h, basal, profiling panel (AID 1165).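 Note: viability of MM1S multiple myeloma cells under basal unstimulated conditions; test concentration not given here.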 Particulars: higher = more signal.
A short description of assay [5]: calcein-AM signal in unstimulated myeloma cells – cell-based, calcein-AM fluorescence, 48 h, PK04 Diversity Set, profiling panel (AID 1166).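 Note: cells grown under basal conditions without added stimulus; test concentration not given here.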 The note with it: RPMI8226 myeloma viability, higher = more signal.
The nature of assay [6]: JC-1 mitochondrial signal, unstimulated HepG2 cells – cell-based, JC-1 fluorescence, 24 h, 100 nL compound, profiling panel (AID 1167). Note: test concentration not given here. Particulars: HepG2 mitochondrial potential, higher = more signal.
Assay [7] is described as follows: JC-1 mitochondrial signal, unstimulated adipocytes – cell-based, JC-1 fluorescence, 3T3-L1 adipocytes, 24 h, 100 nL compound, profiling panel (AID 1168). Note: test concentration not given here. The note with it: JC-1 mitochondrial fluorescence, higher = more signal, called active from +8 up or from −8 down.
A short description of assay [8]: JC-1 mitochondrial signal, unstimulated myeloma cells – cell-based, JC-1 fluorescence, RPMI8226, 24 h, 100 nL compound, profiling panel (AID 1169). Note: test concentration not given here. The note with it: JC-1 mitochondrial potential fluorescence, higher = more signal.
Assay [9] in a line: JC-1 mitochondrial signal, unstimulated MM1S myeloma – cell-based, JC-1 fluorescence, 24 h, 100 nL compound, profiling panel (AID 1170). Note: test concentration not given here. The note with it: MM1S mitochondrial potential, higher = more signal.
Assay [10] can be described thus: resazurin metabolic signal in A549 cells – cell-based, resazurin fluorescence, 24 h, PK04 Diversity Set, profiling panel (AID 1171). Note: test concentration not given here. Particulars: A549 viability, higher = more signal, called active from +8 up or from −8 down.
The nature of assay [11]: resazurin metabolic signal in HepG2 cells – cell-based, resazurin fluorescence, 24 h, PK04 Diversity Set, profiling panel (AID 1172). Note: test concentration not given here. The note with it: HepG2 viability, higher = more signal. Background: Alamar Blue is a resazurin reagent that responds to reducing activity.
The nature of assay [12]: budding yeast growth changes without added modifier – OD600, strain BY4716, 24 h, basal condition, primary screen (AID 1173). Particulars: S. cerevisiae BY4716 growth, OD600, 24 h; higher = more signal, called active from +8 up or from −8 down.
The nature of assay [13]: viability profiling in MM1S myeloma cells – cell-based, resazurin fluorescence, basal, 24 h, PK04 Diversity Set, profiling panel (AID 1174). Note: test concentration not given here. The note with it: higher = more signal, called active from +8 up or from −8 down.
For assay [14], the target named is Dihydroorotate dehydrogenase (quinone), mitochondrial (Plasmodium falciparum (isolate 3D7)) (UniProt Q08210). The assay is described as follows: inhibition of P. falciparum DHODH – biochemical, C-terminal His tag, absorbance 600 nm, primary screen (AID 1175).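 Note: recombinant parasite enzyme with a five histidine tag at its C terminus; test concentration not given here.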 Particulars: PfDHODH enzyme, DCIP absorbance 600 nm; higher = more signal, called active from +8 up or from −8 down.
Chain of Dihydroorotate dehydrogenase (quinone), mitochondrial (Plasmodium falciparum (isolate 3D7)) (Q08210 whole entry, looked up): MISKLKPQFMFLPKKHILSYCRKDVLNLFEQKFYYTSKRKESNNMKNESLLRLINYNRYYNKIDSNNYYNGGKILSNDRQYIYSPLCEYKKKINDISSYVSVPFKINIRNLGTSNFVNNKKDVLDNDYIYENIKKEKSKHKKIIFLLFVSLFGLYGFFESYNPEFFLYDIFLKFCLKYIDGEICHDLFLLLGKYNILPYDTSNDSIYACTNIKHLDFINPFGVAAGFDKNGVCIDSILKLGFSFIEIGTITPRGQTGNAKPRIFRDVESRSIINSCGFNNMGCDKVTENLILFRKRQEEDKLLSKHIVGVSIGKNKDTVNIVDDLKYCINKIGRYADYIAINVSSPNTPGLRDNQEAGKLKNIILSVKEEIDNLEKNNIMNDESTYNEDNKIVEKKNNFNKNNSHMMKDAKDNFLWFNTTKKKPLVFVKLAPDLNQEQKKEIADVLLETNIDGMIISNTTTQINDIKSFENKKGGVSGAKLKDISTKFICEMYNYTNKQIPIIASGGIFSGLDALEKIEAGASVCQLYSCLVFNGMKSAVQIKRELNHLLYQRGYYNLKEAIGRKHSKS

Assay [15] can be described thus: inhibition of PAO1 biofilm formation – strain PAO1, LB-PBS medium, absorbance 600 nm, primary screen (AID 1176). Note: test concentration not given here. The note with it: P. aeruginosa PAO1 growth/biofilm, A600, 12 h; higher = more signal.
Assay [16] in a line: growth modulation of vineyard yeast isolate – strain RM11-1a, OD600, basal, 24 h, primary screen (AID 1177).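 Note: cultures grown under basal conditions with no added stressor; test concentration not given here.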 Particulars: S. cerevisiae RM11-1a growth, OD600, 24 h; higher = more signal, called active from +8 up or from −8 down.
A short description of assay [17]: growth of efflux-deficient E. coli DRC39 – strain DRC39, OD650, 24 h, E. coli filamentation inducers, primary screen (AID 1178).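 Note: growth measured as culture turbidity by optical density at 650 nm; test concentration not given here.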 Particulars: E. coli DRC39 acrAB, higher = more signal, called active from +8 up or from −8 down.
Assay [18] can be described thus: growth of efflux-deficient E. coli DRC39 – strain DRC39, OD650, 48 h, E. coli filamentation inducers, primary screen (AID 1179).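 Note: screen aims at cell division blockers that make cells filament.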 The note with it: E. coli DRC39 delta-acrAB growth, higher = more signal, called active from +8 up or from −8 down.
A short description of assay [19]: viability profiling in RPMI8226 myeloma cells – cell-based, resazurin fluorescence, basal, 24 h, PK04 Diversity Set, profiling panel (AID 1180).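 Note: RPMI8826 multiple myeloma cell line at 5000 cells per well; test concentration not given here.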 The note with it: higher = more signal.
Assay [20] has as its target E3 ubiquitin-protein ligase XIAP (Homo sapiens) (UniProt P98170). The assay is described as follows: small molecules binding XIAP protein – biophysical, small-molecule microarray, fluorescence 635 nm, primary screen (AID 1181).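 Note: score merges 667 nm emission and signal to noise over triplicate slides.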 Particulars: higher = more signal.

Chain of E3 ubiquitin-protein ligase XIAP (Homo sapiens) (P98170 whole entry, looked up): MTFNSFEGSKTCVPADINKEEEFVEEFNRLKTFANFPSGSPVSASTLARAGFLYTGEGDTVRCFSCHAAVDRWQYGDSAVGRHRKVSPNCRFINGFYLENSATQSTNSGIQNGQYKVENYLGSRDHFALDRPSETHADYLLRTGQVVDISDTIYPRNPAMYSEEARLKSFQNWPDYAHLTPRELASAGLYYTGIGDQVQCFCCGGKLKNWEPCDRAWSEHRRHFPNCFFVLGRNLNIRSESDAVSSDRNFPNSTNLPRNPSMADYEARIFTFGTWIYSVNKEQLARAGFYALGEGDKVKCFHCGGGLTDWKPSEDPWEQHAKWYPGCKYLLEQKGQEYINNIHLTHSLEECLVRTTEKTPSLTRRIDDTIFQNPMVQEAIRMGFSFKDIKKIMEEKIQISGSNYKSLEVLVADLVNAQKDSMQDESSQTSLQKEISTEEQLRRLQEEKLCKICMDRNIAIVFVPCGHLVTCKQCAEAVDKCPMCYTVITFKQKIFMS

For `CC(C)C[C@@H]1NC(=O)[C@H]2C[C@@H](C(=O)NCCCCCCNC(=O)CS)[C@@H](c3cccc(OCCO)c3)N2C1=O`, the z-score was 0.0674 in [1]; 0.466 in assay [2]; 0.696 in assay [3]; 0.118 in [4]; -0.0467 in assay [5]; -0.569 in [6]. Moreover, the z-score was 0.844 (inactive) in assay [7]; -0.404 in assay [8]; -0.343 in assay [9]; 0.0056 (inactive) in [10]; 0.808 in [11]; -0.632 (inactive) in assay [12]. In addition, the z-score in assay [13] was 0.259 (inactive); in assay [15] it was -0.145 (inactive); in [16], 0.652 (inactive); in assay [17] it was 0.941 (inactive); in assay [18] it was 1.08 (inactive); in assay [19], -0.258. In addition, the composite z-score in assay [14] is -0.625 (inactive); in assay [20], 0.356.

For the molecule `O=C1O[C@H](c2ccccc2)[C@H](c2ccccc2)N2[C@H]1[C@@H](C(=O)O)[C@]1(C(=O)Nc3ccc(C#CC4=CCCCC4)cc31)[C@H]2c1ccc(OCCO)cc1`, the z-score in assay [1] is 0.199; in [2], -0.774; in [3], 0.122; in assay [4], -2.72; in assay [5] it was -4.06; in [6], -4.3. In addition, the z-score in assay [7] was -3.28 (inactive); in assay [8], -0.949; in assay [9], -1.53; in [10], 0.729 (inactive); in [11], 0.732; in assay [12], 0.0899 (inactive). Besides, the z-score in assay [13] is 0.533 (inactive); in assay [15], 3.39 (inactive); in assay [16] it was 1.26 (inactive); in assay [17], 0.668 (inactive); in [18] it was -0.175 (inactive); in assay [19] it was -0.219. In addition, the results for the composite z-score in assay [14] and in assay [20] were -14.1 (active) and -0.271, respectively.

As for `CCOC(=O)C[C@H]1[C@H](OC(=O)Cc2ccc3c(c2)OCO3)[C@@H](NC(=O)C2CCCCC2)c2cc(OCCCO)ccc2N1C(=O)Cc1ccc(OC)cc1`, the z-score is 0.746 in assay [1]; 0.433 in assay [2]; 1.08 in [3]; 0.747 in assay [4]; 0.664 in [5]; 2.39 in [6]. Further, the z-score in [7] is 0.0143 (inactive); in [8], -0.0561; in [9] it was -0.784; in assay [10], -0.247 (inactive); in [11] it was -0.778; in assay [12], -0.815 (inactive). The z-score in assay [13] was 0.184 (inactive); in [15], 0.183 (inactive); in [16], -1.53 (inactive); in assay [17] it was 0.015 (inactive); in [18] it was 0.424 (inactive); in [19] it was 0.283. For the same molecule, the results for the composite z-score in [14] and in assay [20] were -0.974 (inactive) and 0.0413, respectively.

On to `COCCOC(=O)N1C(=O)[C@@]2(c3cc(C#CCC(C(=O)OC)C(=O)OC)ccc31)[C@H](C(=O)N1CCCCCCC1)[C@H]1C(=O)O[C@H](c3ccccc3)[C@H](c3ccccc3)N1[C@@H]2c1ccc(OCCO)cc1`, for which the z-score is 0.855 in assay [1]; 1.27 in [2]; 1.19 in assay [3]; -0.38 in assay [4]; 0.185 in [5]; 0.322 in assay [6]. Moreover, the z-score was -5 (inactive) in assay [7]; -0.812 in assay [8]; -1.41 in assay [9]; 1.33 (inactive) in assay [10]; 2.14 in assay [11]; 0.905 (inactive) in [12]. For the same molecule, the z-score in assay [13] was 0.281 (inactive); in [15], 1.3 (inactive); in [16], 2.41 (inactive); in assay [17] it was 0.027 (inactive); in [18], 0.271 (inactive); in assay [19], 0.437. In addition, the values for the composite z-score in assay [14] and in [20] were -0.352 (inactive) and 0.611, respectively.

For `N#Cc1ccc(NN2C(C(O)c3ccc([N+](=O)[O-])cc3)C=CC3C(=O)N(c4ccccc4)C(=O)C32)cc1` (stereo not given), the z-score in assay [1] was -1.14; in [2], 0.0202; in [3], -0.335; in assay [4], -0.237; in assay [5] it was -0.402; in assay [6], -1.91. Further, the z-score is -0.703 (inactive) in [7]; -0.993 in assay [8]; 0.0361 in assay [9]; 0.172 (inactive) in assay [10]; -1.07 in [11]; -0.203 (inactive) in assay [12]. Further, the z-score in assay [13] is -0.55 (inactive); in [15], 1.23 (inactive); in [16], -0.487 (inactive); in assay [17] it was -0.685 (inactive); in assay [18] it was -0.418 (inactive); in [19] it was -1.08. Further, the composite z-score is -0.0079 (inactive) in assay [14] and -0.0391 in [20].

For `COCCOC(=O)N1C(=O)[C@@]2(c3ccccc31)[C@H](C(=O)NC[C@H](O)c1ccccc1)[C@H]1C(=O)O[C@H](c3ccccc3)[C@H](c3ccccc3)N1[C@@H]2c1ccc(OCCO)cc1`, the z-score in assay [1] is -0.656; in assay [2], 1.13; in assay [3], -0.655; in assay [4] it was -0.233; in [5], -0.773; in [6], 0.546. Also, the z-score is 0.843 (inactive) in assay [7]; -0.598 in assay [8]; -0.295 in assay [9]; 0.377 (inactive) in assay [10]; 1.09 in [11]; 1.42 (inactive) in [12]. In addition, the z-score was -1.04 (inactive) in assay [13]; 2.36 (inactive) in [15]; 1.61 (inactive) in [16]; 0.649 (inactive) in assay [17]; -0.559 (inactive) in assay [18]; -0.744 in assay [19]. The composite z-score in [14] was -0.0923 (inactive); in assay [20], -0.156.

For `CC(C)C[C@@H]1NC(=O)[C@H]2C[C@@H](C(=O)NCCCCCNC(=O)CS)[C@@H](c3cccc(OCCO)c3)N2C1=O`, the z-score in assay [1] is 0.546; in [2], -0.206; in [3] it was -0.158; in [4], -1.11; in assay [5] it was -0.768; in [6], -0.0747. The z-score in [7] is -0.362 (inactive); in [8] it was 0.565; in assay [9] it was 0.975; in assay [10] it was 0.276 (inactive); in [11], 0.265; in assay [12], -0.45 (inactive). Moreover, the z-score in assay [13] is -0.229 (inactive); in [15] it was 0.326 (inactive); in assay [16] it was -0.0734 (inactive); in assay [17] it was 0.346 (inactive); in assay [18], -0.663 (inactive); in [19], -0.492. Moreover, the composite z-score in assay [14] was 0.0225 (inactive); in assay [20], 0.379.
